# Values joined by “and” are separate entries in the source; they are usually repeats but may differ in a detail not shown here. Identical values can stand only once. In all, about 290,000 compounds went through this assay and about 3,500 (1.2%) were called active.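 The calls were made as follows: active = inhibition above the campaign mean inhibition over all tested compounds plus 3 SD (cut at about 28% in these data); inactive = the rest.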 For the sample, actives were picked, then their nearest neighbours and some compounds at random.
# System: M18 aspartyl aminopeptidase (Plasmodium falciparum 3D7)
# Experiment: inhibition of P. falciparum M18 aminopeptidase – biochemical, QFRET, recombinant enzyme, primary screen (AID 1822);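 also: 0% = plate median of test compound wells and 100% = 2 mM ZnCl2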
# Conditions: recombinant PfM18AAP, H-Glu-NHMec fluorogenic cleavage; at 7.35 µM; hits give high values
row,Compound,inhibition
1,Fc1cc(F)c2nc(Nc3nc4c(F)cccc4s3)sc2c1,-6.75% (inactive)
2,O=C(Nc1ccccc1)Nc1ccc(C(F)(F)F)cn1,-2.42% (inactive)
3,Cc1nc2ccc(S(=O)(=O)NCC(=O)O)cc2s1,51.8% (active)
4,C=CCN(C(=O)Nc1ccc2oc(C)nc2c1)c1ccccc1,13% (inactive)
5,COc1ccc(S(=O)(=O)Nc2ccc(S(=O)(=O)N3CCCCC3)cc2)cc1OC,4.79% (inactive)
6,Oc1ccc(/C=N/Nc2nc(-c3ccccc3F)nc3ccccc23)c(O)c1,18% (inactive)
7,C=CCNC(=O)c1ccccc1SCc1c(C)noc1C,-1.38% (inactive)
8,Cc1ccc(CNC(=O)[C@@H](NC(=O)Cc2ccccc2)C(C)C)cc1,5.66% (inactive)
9,O=C(N/C(=C\c1ccc([N+](=O)[O-])cc1)C(=O)N1CCOCC1)c1cccc(Br)c1,0.07% (inactive)
10,CCOc1cc(NC(=O)c2cnccn2)c(OCC)cc1NC(=O)c1ccc(C)cc1,5.95% (inactive)
11,Cc1nccn1CC(=O)N/N=C/c1ccc(O)c(O)c1,59.7% (active)
12,O=CN1CCN(C(=O)c2ccc(Br)o2)CC1,-0.01% (inactive)
13,COc1ccc(-c2csc(Cc3nc(O)cs3)n2)cc1,8.2% (inactive)
14,Cc1c(Cl)cccc1NC(=O)[C@@]1(CC(=O)O)CC(/C=C/c2ccccc2)=NO1,-3.65% (inactive)
15,Cc1ccc(-c2nc3ccccc3[nH]c2=O)cc1,-7.7% (inactive)
16,CCCc1cc(=O)n2[nH]c(C)c(-c3ccc(Cl)cc3)c2n1,-3.86% (inactive)
17,O=C(O)c1ccccc1-c1ccccc1C(=O)NCCc1ccccc1,0.27% (inactive)
18,Cc1csc(=Nc2ccccc2)n1CCO,2.31% (inactive)
19,Cc1cc(N2CCOCC2)nc(-c2ccc(Br)cc2)n1,-2.46% (inactive)
20,O=C(Nc1ccnn1C1CCN(Cc2cccc(OCCO)c2)CC1)C1CCCC1,-3.2% (inactive)

row,Compound,inhibition
1,O=C(COC(=O)c1ccc(N2CCCC2=O)cc1)c1ccc(OC(F)F)cc1,0.74% (inactive)
2,COc1cc(Br)cc(/C=N/c2ncn[nH]2)c1O,61.7% (active)
3,O=C(O)CCn1c(O)c(C=C2N=c3ccccc3=N2)sc1=S,37.6% (active)
4,CCOc1ccc(/C=N\NC(=O)c2c(C)nc3cc(C)ccn23)cc1,-0.74% (inactive)
5,O=C(Nn1cnc2ccccc2c1=O)c1ccc([N+](=O)[O-])cc1Cl,-1.63% (inactive)
6,COc1cccc(C(=O)NNS(=O)(=O)c2ccc(F)cc2)c1,10.3% (inactive)
7,Cc1nc2ccc(S(=O)(=O)NCC(=O)NCCN3CCCCC3C)cc2s1 (stereo not drawn),-0.01% (inactive)
8,O=C1c2cccc3c([N+](=O)[O-])ccc(c23)C(=O)N1CC1CCCO1 (stereo not drawn),4.32% (inactive)
9,COc1ccc(C(C)C)cc1S(=O)(=O)Nc1ncn[nH]1,8.59% (inactive)
10,COc1ccccc1NC(=O)c1ccc(N2CC3CC(C2)c2cccc(=O)n2C3)c(NC(=O)c2cccnc2)c1 (stereo not drawn),29.5% (active)
11,CC1(C(=O)N/N=C/c2cc3c(cc2Br)OCO3)CC1(Br)Br (stereo not drawn),7.28% (inactive)
12,CN(Cc1ccccc1)CC(O)COc1ccc(CNCc2cc3ccccc3s2)cc1 (stereo not drawn),-3.49% (inactive)
13,CCOC(=O)c1sc(/N=C/C2=C(O)CC(C)(C)CC2=O)c(C(=O)OCC)c1C,-7.73% (inactive)
14,Cc1cc(NC(=O)CSc2nc(=O)cc(N)n2-c2ccc(F)cc2)no1,2.27% (inactive)
15,CCOc1cc(C(=O)O)ccc1OCCOc1ccccc1,9.32% (inactive)
16,COc1ccc(CNC(=O)C2CCN(C(=O)c3ccco3)CC2)cc1,2.47% (inactive)
17,Brc1cc(/C=N/n2cnnc2)oc1Br,13.5% (inactive)
18,CCOC(=O)c1cc(Sc2ccccc2N)cc(C(=O)OCC)n1,10.8% (inactive)
19,O=C1CSC(=S)N1c1ccc(O)cc1,8.71% (inactive)
20,Oc1ccc(Br)cc1C=Nc1ccc2[nH]ncc2c1,4.29% (inactive)

row,Compound,inhibition
1,CCc1nn(CCCN2CCN(c3cccc(Cl)c3)CC2)c(=O)n1CCOc1ccccc1,8.14% (inactive) and 7.54% (inactive)
2,O=c1c2ccccc2ncn1/N=C/c1ccccc1,1.08% (inactive)
3,COc1cccc(C(=O)Nc2nnc(S(=O)(=O)N(C)c3ccccc3)s2)c1,-1.4% (inactive)
4,Cc1cc(F)ccc1N1CCC(N2CCN(C)C(CCO)C2)CC1 (stereo not drawn),-5.24% (inactive)
5,COc1cc(/C=C2/C(=O)NN(c3cccc(Cl)c3)C2=O)cc(Br)c1O,32.2% (active)
6,O=C1CCN(CCc2ccccc2)CCN1CCOc1ccccc1,1.32% (inactive)
7,S=C(Nc1cccnc1)Nc1ccccn1,11.1% (inactive)
8,Oc1ccc(/C=N/Nc2ccc(C(F)(F)F)cn2)cc1O,34.4% (active)
9,CCOc1ccc(-n2c(O)c(/C=N/Nc3nnc(C)c(=O)[nH]3)c3ccccc3c2=O)cc1,34% (active)
10,C=CCNC(=S)NNc1ncnc2sc3c(c12)CC(C)(C)OC3,30.1% (active)
11,COc1cccc(/C=N/Nc2cc(C)nc(-c3ccccc3O)n2)c1O,52.7% (active)
12,FC(F)(F)C1CCCN(c2nsc3ccccc23)C1 (stereo not drawn),76.9% (active)
13,CN(CC(=O)NCCN1CCOCC1)S(=O)(=O)c1ccc(F)cc1,-0.36% (inactive)
14,CC(=O)N1c2ccc(S(=O)(=O)N3CCC(C(=O)NC4CCCCC4C)CC3)cc2CC1C (stereo not drawn),17.8% (inactive)
15,O=C(Nn1c(-c2ccccc2)nc2ccccc2c1=O)c1ccc([N+](=O)[O-])cc1,-0.32% (inactive)
16,Cc1ccc(C)c(NC(=S)NNC(=S)Nc2ccc(C(C)C)cc2)c1,3.44% (inactive)
17,CCC(C)(C)NC(=O)C(c1ccc(O)cc1)N(Cc1ccco1)C(=O)CCC(=O)Nc1ccccn1 (stereo not drawn),-14.9% (inactive)
18,Cc1cc(C)nc(Nc2n[nH]c(-c3ccccc3N)n2)n1,-3.26% (inactive)
